Assay: 384-well plate pilot, post-Golgi transport modulator project, inhibition of yeast transport mutant growth (AID 636)
Settings: absorbance 615 nm, about 18 h, stronger effect = higher value

inhibition, inactive:
Cc1noc(C)c1COc1cccc(C(=O)Nc2ccc(C#N)cc2)c1 -2.99%, Cc1ccc(NCc2nnc(SCC(=O)N3CCCCC3)n2CC2CCCO2)c(C)c1 (stereo not given) -6.8%, COc1ccc(S(=O)(=O)N2CCOCC2)cc1C(=O)Nc1cc(C)on1 -3.42%, CC(NC(=O)c1ccco1)C(c1cccs1)N1CCN(c2ccc(F)cc2)CC1 (stereo not given) -4.13%, CCN1C(=O)NC(c2cc(Br)ccc2OC)C(C(=O)OC)=C1C (stereo not given) -2.63%, COc1ccc(N2CCN(C(c3cccs3)c3nnnn3C3CCCC3)CC2)cc1 (stereo not given) -3.25%, c1ccc(-n2c(Sc3cnccn3)nnc2-c2cccs2)cc1 -5.41%, Nn1c(SCC(=O)Nc2ccc3c(c2)OCCO3)nnc1C(F)(F)F -2.5%, O=C(NC1=NCCS1)NC12CC3CC(CC(C3)C1)C2 -4.53%, CC1CCCCC1NC(=O)Cn1nnc(-c2ccc(Cl)cc2)n1 (stereo not given) -1.3%, CCOC(=O)C(NC(=O)c1ccc(OC)cc1)(N1CCOCC1)C(F)(F)F (stereo not given) -4.81%, CC(C)Cc1cc(C(=O)Nc2c(F)cc(F)cc2Br)no1 0.64%, CCC(C)(C(=O)NC1CCCCC1)N(CC1CCCO1)C(=O)c1ccccn1 (stereo not given) -0.26%, COCCNC(=O)C(c1ccc(C)o1)N(Cc1ccc(OC)cc1)C(=O)Cn1nnc2ccccc21 (stereo not given) -0.53%, CC(=O)c1c(C)[nH]c(C(=O)N2CCN(C(=O)c3ccco3)CC2)c1C -2.3%, O=C(NC12CC3CC(CC(C3)C1)C2)c1cncc(O)c1 -6.36%, CCOC(=O)C1CCN(c2nc3ccccc3nc2C(C#N)C(=O)OCCOC)CC1 (stereo not given) -6.71%, Cc1ccccc1-c1nc(CN2CCC(C(=O)NCCCN3CCOCC3)CC2)c(C)o1 1.58%, COc1ccccc1NC(=O)C1=C(C)Nc2nnnn2C1c1ccccc1OC (stereo not given) -4.16%, O=C(C1CCCN(S(=O)(=O)c2cnc[nH]2)C1)N1CC(=O)N(CCc2ccccc2)C(=O)C1 (stereo not given) -0.8%, Cc1c(Cl)cccc1N1C(=O)c2ccccc2C1=O -4.86%, CCN(CC)CCCN(Cc1cc2cc(OC)ccc2[nH]c1=O)C(=O)Nc1ccccc1 -5.73%, O=C1CCCC2=C1C(c1ccsc1)CC(=O)N2c1ccccc1 (stereo not given) -3.29%, Cc1ccc(NC(=O)CSc2nnc(NC(=O)CN3CCOCC3)s2)cc1 -5.33%, COC(=O)c1ccccc1NS(=O)(=O)c1ccc(F)cc1 -7.26%, COc1cccc(NC(=O)N2CCN(c3cccc(C)c3C)CC2)c1 1.82%, CC(C)CN(C(=O)COC(=O)Cc1n[nH]c(=O)c2ccccc12)C1CCS(=O)(=O)C1 (stereo not given) -3.12%, CC1CCCC(C(=O)OCc2ccccc2)N1 (stereo not given) -2.63%, COc1cccc(NC(=O)NC2(C(F)(F)F)Oc3ccccc3O2)c1 -5.07%, CCC(=O)N1CCc2cc(OC)c(OC)cc2C1COc1ccc(C(=O)OC)cc1 (stereo not given) -5.33%, Cc1ccc(-c2cc(C(=O)N3CCCC3)no2)cc1 -2.11%, CCn1nc(C)c(NC(=O)c2cc(Br)ccc2Cl)c1C -4.42%, Cc1cc2nc3c(nc2cc1C)C1(C(=O)O)CCC3(C)C1(C)C (stereo not given) 0%, COc1ccccc1CN1CC(C(=O)N2CCN(c3ccc(F)cc3)CC2)CC1=O (stereo not given) -2.24%, CC(=O)N1CCC2(CC1)CC(=O)c1cc(OCC(=O)NCc3ccco3)ccc1O2 0.92%, Cc1ccc(C(=O)CCC2CCCC2=O)cc1 (stereo not given) -4.73%, Cc1nc(CNS(=O)(=O)c2ccc3c(c2)OCCO3)cs1 2.24%, CCOCCCNC(=O)C1CCN(C(=O)Nc2ccc(Cl)cc2)CC1 -5%, CCc1nc2c(cnn2-c2ccc(Cl)cc2)c(=O)n1-c1ccc2c(c1)OCCO2 0.79%, CCOc1ccc(C2CC(=O)NC3=C2C(=O)CCC3)cc1Cl (stereo not given) -4.21%

Assay: growth suppression of yeast trafficking mutant, preliminary HTS, modulators of trafficking downstream of Golgi apparatus project, 1536-format plate, OD 615 nm (AID 637; in the data active = inhibition above about 30%)
Settings: yeast transport mutant growth, absorbance 615 nm, 18 h; stronger effect = higher value

inhibition, inactive:
Cc1noc(C)c1COc1cccc(C(=O)Nc2ccc(C#N)cc2)c1 -6.67%, Cc1ccc(NCc2nnc(SCC(=O)N3CCCCC3)n2CC2CCCO2)c(C)c1 (stereo not given) 1.13%, COc1ccc(S(=O)(=O)N2CCOCC2)cc1C(=O)Nc1cc(C)on1 -9.83%, CC(NC(=O)c1ccco1)C(c1cccs1)N1CCN(c2ccc(F)cc2)CC1 (stereo not given) 0.16%, CCN1C(=O)NC(c2cc(Br)ccc2OC)C(C(=O)OC)=C1C (stereo not given) -8.1%, COc1ccc(N2CCN(C(c3cccs3)c3nnnn3C3CCCC3)CC2)cc1 (stereo not given) -5.87%, c1ccc(-n2c(Sc3cnccn3)nnc2-c2cccs2)cc1 -3.49%, Nn1c(SCC(=O)Nc2ccc3c(c2)OCCO3)nnc1C(F)(F)F 1.27%, O=C(NC1=NCCS1)NC12CC3CC(CC(C3)C1)C2 5.08%, CC1CCCCC1NC(=O)Cn1nnc(-c2ccc(Cl)cc2)n1 (stereo not given) -5.4%, CCOC(=O)C(NC(=O)c1ccc(OC)cc1)(N1CCOCC1)C(F)(F)F (stereo not given) 0.32%, CC(C)Cc1cc(C(=O)Nc2c(F)cc(F)cc2Br)no1 -4.33%, CCC(C)(C(=O)NC1CCCCC1)N(CC1CCCO1)C(=O)c1ccccn1 (stereo not given) -1.15%, COCCNC(=O)C(c1ccc(C)o1)N(Cc1ccc(OC)cc1)C(=O)Cn1nnc2ccccc21 (stereo not given) -0.82%, CC(=O)c1c(C)[nH]c(C(=O)N2CCN(C(=O)c3ccco3)CC2)c1C -0.49%, O=C(NC12CC3CC(CC(C3)C1)C2)c1cncc(O)c1 0.32%, CCOC(=O)C1CCN(c2nc3ccccc3nc2C(C#N)C(=O)OCCOC)CC1 (stereo not given) 0.16%, Cc1ccccc1-c1nc(CN2CCC(C(=O)NCCCN3CCOCC3)CC2)c(C)o1 -4.29%, COc1ccccc1NC(=O)C1=C(C)Nc2nnnn2C1c1ccccc1OC (stereo not given) -1.5%, O=C(C1CCCN(S(=O)(=O)c2cnc[nH]2)C1)N1CC(=O)N(CCc2ccccc2)C(=O)C1 (stereo not given) 21.6%, Cc1c(Cl)cccc1N1C(=O)c2ccccc2C1=O -2.3%, CCN(CC)CCCN(Cc1cc2cc(OC)ccc2[nH]c1=O)C(=O)Nc1ccccc1 -1.97%, O=C1CCCC2=C1C(c1ccsc1)CC(=O)N2c1ccccc1 (stereo not given) -3.82%, Cc1ccc(NC(=O)CSc2nnc(NC(=O)CN3CCOCC3)s2)cc1 -2.46%, COC(=O)c1ccccc1NS(=O)(=O)c1ccc(F)cc1 -3.49%, COc1cccc(NC(=O)N2CCN(c3cccc(C)c3C)CC2)c1 -3%, CC(C)CN(C(=O)COC(=O)Cc1n[nH]c(=O)c2ccccc12)C1CCS(=O)(=O)C1 (stereo not given) -1.75%, CC1CCCC(C(=O)OCc2ccccc2)N1 (stereo not given) -1.11%, COc1cccc(NC(=O)NC2(C(F)(F)F)Oc3ccccc3O2)c1 -0.16%, CCC(=O)N1CCc2cc(OC)c(OC)cc2C1COc1ccc(C(=O)OC)cc1 (stereo not given) 1.61%, Cc1ccc(-c2cc(C(=O)N3CCCC3)no2)cc1 -5.16%, CCn1nc(C)c(NC(=O)c2cc(Br)ccc2Cl)c1C 3.44%, Cc1cc2nc3c(nc2cc1C)C1(C(=O)O)CCC3(C)C1(C)C (stereo not given) -2.3%, COc1ccccc1CN1CC(C(=O)N2CCN(c3ccc(F)cc3)CC2)CC1=O (stereo not given) 11.5%, CC(=O)N1CCC2(CC1)CC(=O)c1cc(OCC(=O)NCc3ccco3)ccc1O2 -3.17%, Cc1ccc(C(=O)CCC2CCCC2=O)cc1 (stereo not given) -2.67%, Cc1nc(CNS(=O)(=O)c2ccc3c(c2)OCCO3)cs1 9.51%, CCOCCCNC(=O)C1CCN(C(=O)Nc2ccc(Cl)cc2)CC1 -1%, CCc1nc2c(cnn2-c2ccc(Cl)cc2)c(=O)n1-c1ccc2c(c1)OCCO2 -5.97%, CCOc1ccc(C2CC(=O)NC3=C2C(=O)CCC3)cc1Cl (stereo not given) 0%
